The structures appear in SMILES notation. Out of some 350,000 compounds screened, about 7,000 (2%) were called active. This is one part of a sample in which actives are shown more often than they occur. Rule as the data show it: active = activation above about 40%; inconclusive = no clear call, values can overlap the other calls; inactive = below that.

The experiment is described as follows: Bmi1 luciferase reporter increase in mESCs, primary screen, esBAF inhibitor project, mouse ES cells, Bmi1 luciferase knock-in, single point (AID 602393).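 Also: 0% = median of the plate's neutral control wells and 100% = double that signal; a rise in the Bmi1 reporter signal indicates esBAF inhibition.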 The settings on record: 24 h, at 12.5 µM, hits give high values, 100% = twice the neutral-well signal. (A reporter such as luciferase makes a cellular process visible.)
For the compound `COc1ccc(C(=O)Nc2cc(C)c(NC(=O)c3ccccc3OC)cn2)cc1`, the reporter increase is 34.2% (inactive). Then `O=C(C1CCC1)N1C[C@@H]2[C@H](c3ccccc31)[C@H](CO)N2C(=O)c1ccccc1`, with -1.2% (inactive). Consider `CCOC(=O)Cc1csc(NC(NC(=O)OCC)(C(F)(F)F)C(F)(F)F)n1`, for which the reporter increase is -0.744% (inactive). Then `C[C@@H]1CCCCO[C@H](CN(C)S(=O)(=O)c2cn(C)cn2)[C@H](C)CN([C@H](C)CO)C(=O)c2cc(N(C)C)ccc2O1`, with -3.59% (inactive). Then `Cc1cc(CN(C)C(=O)c2cc(COc3ccc(C)c(C)c3)on2)n[nH]1`, with 13.8% (inactive); and `CC(=O)Nc1ccc(S(=O)(=O)N(C)CC(=O)NCCC2=CCCCC2)cc1`, with -5.82% (inactive). Next, `Cc1noc(C)c1S(=O)(=O)N(C)C[C@@H]1Oc2ccc(NC(=O)Cn3cnnn3)cc2CC(=O)N([C@@H](C)CO)C[C@H]1C`: -6.08% (inactive); `CC(NC(=O)COc1cccnc1[N+](=O)[O-])c1ccc(Cl)cc1Cl` (configuration not stated): 0.51% (inactive); `COc1cc(OC)cc(C(=O)NNC(=O)Cc2cccs2)c1`: 3.48% (inactive). On to `CNS(=O)(=O)c1ccc(NC(=O)Nc2ccc3c(c2)OCO3)cc1`, for which the reporter increase is 52.5% (active). Then `O=C(NCc1ccccc1)C1CCN(C(=O)Cc2ccccc2)CC1`, with 1.43% (inactive); and `Cc1noc(C)c1S(=O)(=O)Nc1ccc2c(c1)C(=O)N([C@H](C)CO)C[C@@H](C)[C@@H](CN(C)S(=O)(=O)c1ccc(Cl)cc1)O2`, with 6.53% (inactive). For the compound `Cc1cccc(N2O[C@H]3C=CC2CCCC3)n1`, the reporter increase is 56.9% (active). Next, `CN1C(=O)c2cc(NC(=O)Nc3ccccc3Cl)ccc2OC[C@H]2O[C@@H](CC(=O)O)CC[C@H]21`: 3.49% (inactive). Then `O=C(NCc1ccc2c(c1)OCO2)c1ccc(Cl)s1`, with 16.1% (inactive); and `O=C(C[C@H]1CC[C@@H](NC(=O)c2ccncc2)[C@@H](CO)O1)Nc1ccccc1`, with -0.301% (inactive); and `C[C@@H]1CN([C@H](C)CO)C(=O)Cc2cc(NC(=O)CCCN(C)C)ccc2O[C@H]1CN(C)CC1CCCCC1`, with -2.32% (inactive).

Take `Cc1ccc(S(=O)(=O)/N=C(\N)c2ccc(F)cc2)cc1`: the reporter increase was 13.3% (inactive). Next, `O=C(CCNC(=O)c1ccccc1Cl)NCc1ccco1`: -4.58% (inactive); `COc1ccc(C(=O)C2CCCN(C(=O)c3cc(C)on3)C2)cc1F` (configuration not stated): -6.1% (inactive); `Cc1cccc(C)c1NC(=O)COC(=O)c1c(C)nn(-c2ccccc2)c1C`: -0.0425% (inactive). Then `O=C(c1ccc(Cl)cc1)c1cnc(Nc2ccccc2)s1`, with 70% (active); and `COc1cc(C(O)c2nc(-c3cccc(C(=O)O)c3)cs2)ccc1F` (configuration not stated), with 4.68% (inactive). Turning to `CSc1ccccc1-c1nnc(-c2ccc(Cl)cc2)o1`, the reporter increase is 67.2% (active).

`COc1ccc(CCNC(=O)c2c(C)nn(-c3ccccc3)c2Cl)cc1`: the reporter increase was -5.69% (inactive). Next, `CC(C)C#Cc1ccc2c(c1)O[C@@H](CN(C)C(=O)C1CC1)[C@H](C)CN([C@H](C)CO)S2(=O)=O`: 3.19% (inactive).

Turning to `O=C(Nc1ccc(F)cc1)N[C@H]1C=C[C@@H](CC(=O)N2CCOCC2)O[C@H]1CO`, the reporter increase was -15.4% (inactive). On to `COc1ccc(S(=O)(=O)N(C)C[C@@H]2Oc3ncc(C#Cc4ccc(F)cc4)cc3C(=O)N([C@H](C)CO)C[C@@H]2C)cc1`, for which the reporter increase is 3.53% (inactive). Then `O=C(CN1CCCCCC1)Nc1ccc(Br)cc1[N+](=O)[O-]`, with -0.566% (inactive); and `CO[C@@H]1CN(C)C(=O)c2cc(NC(=O)c3ccc4c(c3)OCO4)ccc2OC[C@H](C)N(CCC(F)(F)F)C[C@H]1C`, with 1.54% (inactive); and `C[C@@H]1CN([C@@H](C)CO)S(=O)(=O)c2ccc(C#CC3CCCC3)cc2O[C@H]1CN(C)S(C)(=O)=O`, with 20.1% (inactive). Then `Oc1cccc(CCc2ccccn2)c1`, with 45.8% (active); and `O=C(c1cccc(N2CCCC2=O)c1)N1CCOCC1`, with -0.631% (inactive); and `CN(Cc1nc2ccccc2s1)C(=O)c1ccc(F)cc1`, with 8.62% (inactive). Then `CCCn1nnnc1NC(=O)COc1ccc(Cl)cc1C`, with -3.97% (inactive); and `CN(Cc1ccccc1)C(=O)CSc1nc2ccccc2[nH]1`, with 36% (inactive); and `Nc1ncc(-c2cc3ccccc3oc2=O)s1`, with 47.3% (active). As to `O=S(=O)(c1ccc(Cl)cc1)c1nc(-c2ccco2)oc1N1CCCCC1`, the reporter increase was -5.66% (inactive). `CC1CN(Cc2ccccc2)C(=S)NC1=O` (configuration not stated): the reporter increase is 2.98% (inactive). Next, `CC(C)n1c(=O)[nH]c2cc(C(=O)Nc3ccccc3)ccc21`: 46.7% (active); `C[C@H](CO)N1C[C@H](C)[C@@H](CN(C)Cc2ccccn2)Oc2ncc(C3=CCCC3)cc2C1=O`: -4.21% (inactive); `O=C(Cc1cccs1)N1CCCC(c2nc(-c3ccc(S(=O)(=O)N4CCCC4)cc3)no2)C1` (configuration not stated): -3.86% (inactive). Consider `CO[C@H]1CN(C)C(=O)c2ccc(NS(=O)(=O)c3cn(C)cn3)cc2OC[C@@H](C)N(CC2CC2)C[C@H]1C`, for which the reporter increase was -8.79% (inactive).

`CN1C(=O)c2cc(NC(=O)c3cscn3)ccc2OC[C@H]2O[C@@H](CC(=O)NCC3CC3)CC[C@H]21`: the reporter increase was 1.7% (inactive).

For `COc1ccccc1Nc1ncc(C(C)=O)c(C)n1`, the reporter increase is 43.9% (active). Consider `CCOC(=O)c1c(N)nn(C(=O)c2ccccc2)c1-c1ccccc1`, for which the reporter increase was -1.4% (inactive).

For `O=C(C[C@@H]1C[C@@H]2c3cc(NC(=O)C4CCOCC4)ccc3O[C@@H]2[C@@H](CO)O1)NC1CCCCC1`, the reporter increase was 5.22% (inactive).

These data come from PubChem BioAssay AID602393 (Broad Institute, 2012).
